Hits are enriched below; roughly 32% of the tested compounds scored in any of these assays.
PostGolgi ctrl: growth inhibition of yeast control strain, primary screen, counter-screen for post-Golgi transport modulator project; efflux-deficient yeast background strain, growth absorbance A615, 16 h; inhibition, % at 10 µM; hit rate 5% among 98,000
CYP2C19 activ: human CYP2C19 activators, primary screen, biochemical, luminescence; recombinant CYP2C19, luciferin-H EGE luminescence; active compounds read high; 0 = fully inhibited enzyme, 1 = untreated enzyme; activation factor at 5 µM; AID 1025, 2008; Cytochrome P450 2C19 (Homo sapiens), P33261; 96,000 tested, under 10 active;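 active means activation factor of at least 2 at 5 µM in the primary screen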
Target sequence (P33261 whole entry, looked up): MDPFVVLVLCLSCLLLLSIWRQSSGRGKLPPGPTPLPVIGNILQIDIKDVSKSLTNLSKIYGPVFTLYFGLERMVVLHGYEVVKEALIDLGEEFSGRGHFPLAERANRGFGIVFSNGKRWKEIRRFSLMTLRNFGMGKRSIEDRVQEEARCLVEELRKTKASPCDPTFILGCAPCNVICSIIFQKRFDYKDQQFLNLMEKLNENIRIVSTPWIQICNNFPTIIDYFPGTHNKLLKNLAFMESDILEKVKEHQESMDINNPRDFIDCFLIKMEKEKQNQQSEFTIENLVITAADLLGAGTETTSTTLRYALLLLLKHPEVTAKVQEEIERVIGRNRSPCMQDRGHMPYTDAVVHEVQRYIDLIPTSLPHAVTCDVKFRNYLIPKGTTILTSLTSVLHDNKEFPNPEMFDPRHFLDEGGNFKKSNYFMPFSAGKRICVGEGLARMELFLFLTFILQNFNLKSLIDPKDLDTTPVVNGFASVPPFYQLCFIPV
CYP2C9 activ: human CYP2C9 activators, primary screen, biochemical, luminescence | Cytochrome P450 2C9 (Homo sapiens), P11712 | recombinant CYP2C9, luciferin-H conversion; active compounds read high; factor 1 = untreated enzyme, 0 = blocked | activation factor at 5 µM | hit rate 1.4% among 96,000 | AID 1024, 2008;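 active means activation factor of 2 or more for CYP2C9 at a 5 µM dose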
CYP2C19 inhib: blockers of cytochrome P450 2C19 activity – biochemical, luminescence, ADME assay, primary screen. inhibition, % at 5 µM. hit rate 21% among 96,000. P33261. CYP2C19 Supersomes, luciferin-H EGE luminescence, 30 min;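 active means CYP2C19 inhibition above a set limit at 5 µM in the primary screen, cut at about 50% in these data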
CYP2C9 inhib: blockers of cytochrome P450 2C9 activity – biochemical, luminescence, ADME assay, primary screen; inhibition, % at 5 µM; AID 777, 2007; hit rate 20% among 96,000; CYP2C9 Supersomes, luciferin-H conversion; P11712;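 active means blocking of liver enzyme CYP2C9 beyond about 50% at 5 µM, limit read from the data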
PostGolgi yeast: phenotypic screen on post-Golgi transport, primary screen; post-Golgi transport phenotypic cell assay; inhibition, % at 10 µM; hit rate 0.9% among 98,000;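 further: yeast cells grown in 1536-well plates; yeast grown about 18 h at 30C before absorbance read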
Numbers stand for hits; n = inactive; x = not tested or not shown. Unless noted, no stated cut-off is given here; in the data, active means inhibition above about 30%; inactive means the rest.

SMILES	PostGolgi ctrl	CYP2C19 activ	CYP2C9 activ	CYP2C19 inhib	CYP2C9 inhib	PostGolgi yeast
O=C(C(Cl)Cl)N1c2ccccc2OCC1c1ccccc1 (stereo not given)	n	n	n	77.8	75.1	n
Cn1c(=O)c2c(nc(Cl)n2Cc2ccncc2)n(C)c1=O	n	n	n	n	n	n
COc1cccc(/C=N/NC(=O)c2ccccc2N(Cc2ccccc2)S(=O)(=O)c2ccccc2)c1OC	n	n	n	n	80	n
Cc1c(C(=O)NCc2ccc3c(c2)OCO3)oc2ccc(Br)cc12	n	n	n	n	96.9	n
O=C(c1cccnc1)N1CCc2ccccc2C1	n	n	n	n	n	n
CCCC(c1nnnn1Cc1ccco1)N1CCN(C2CCCC2)CC1 (stereo not given)	n	n	n	n	n	n
COc1ccc(C(=O)Nc2cccc3c2C(=O)NC3=O)cc1S(=O)(=O)N1CCOCC1	n	n	n	n	n	n
COC(=O)c1ccc(OCC(O)CN(CC(C)C)CC(C)C)cc1 (stereo not given)	n	n	n	74	71	n
Cn1c(Cl)c(/C=N/OC(=O)c2ccc(Cl)cc2)c2ccccc21	n	n	2.1	n	n	n
COc1ccc(NC(=O)COC(=O)c2c3c(nc4ccccc24)CCCC3)cc1Cl	79	n	n	n	n	49
COCc1nc(-c2cc(OC)c(OC)c(OC)c2)no1	n	n	n	n	51	n
CCC(=O)Nc1ccc(NC(=O)CSc2nnc(C(C)C)n2C)cc1	n	n	n	n	n	n
COc1ccc(N2CCN(c3nc4ccccc4nc3NS(=O)(=O)c3ccccc3)CC2)cc1	n	n	n	53.1	98.5	n
CCOC(=O)c1cnc(SCc2nc(N)nc(Nc3ccccc3OC)n2)nc1N	n	n	n	n	60	n
COc1ccc(OC/C(O)=C(\C#N)c2nc3ccccc3[nH]2)cc1	n	n	n	n	n	n
Cc1cc(C(=O)NCc2ccc3c(c2)OCO3)n(-c2ccccc2)n1	n	n	n	n	n	n
CCCOc1ccc(N2C(=O)CC(N3CCN(c4ccccc4F)CC3)C2=O)cc1 (stereo not given)	n	n	n	n	n	n
COc1ccc(C2C(C#N)=C(N)N(c3sc4c(c3C#N)CCCC4)C3=C2C(=O)CC(C)(C)C3)cc1 (stereo not given)	n	n	n	n	n	n
C/C(=C\C(=O)N1CCc2ccccc21)C(=O)O	n	n	n	n	n	n
CN(C1CCCCC1)S(=O)(=O)c1ccc(S(=O)(=O)N2CCN(CCC#N)CC2)cc1	n	n	n	n	n	n
COc1ccc(Cn2c(C3CC3)nc3ccc(NC(=O)c4ccco4)cc3c2=O)cc1	n	n	n	54	55	n
CCCCCC(=O)N1CC2(C)CN(C(=O)CCCCC)CC(C)(C1)C2=O	n	n	n	n	n	n
Cc1ccc(-c2csc3nnc(SCC(=O)Nc4nsc(-c5ccccc5)n4)n23)cc1	41	n	n	n	n	n
CCOC(=O)N1CCC(NC(=O)c2cc3c(-c4ccc(Cl)cc4)nn(C)c3s2)CC1	n	x	x	x	x	n
c1ccc2c(c1)NC1(CCCC1)n1c-2nc2ccccc21	n	n	n	n	n	n
SMILES	PostGolgi ctrl	CYP2C19 activ	CYP2C9 activ	CYP2C19 inhib	CYP2C9 inhib	PostGolgi yeast
c1cc(C2CCCCC2)ccc1Oc1nc(N2CCOCC2)nc(N2CCOCC2)n1	n	n	n	n	n	n
C=CCOc1cccc(C2C(C(=O)c3ccc(C)o3)=C(O)C(=O)N2Cc2ccncc2)c1 (stereo not given)	n	n	n	n	62	n
O=C(O)CSc1ncnc2c1oc1ccccc12	n	n	n	n	n	n
CC(CC(=O)O)CC(=O)Nc1ccc(S(N)(=O)=O)cc1 (stereo not given)	n	n	n	n	n	n
Cc1ccccc1CS(=O)(=O)Cc1ccc(C(=O)NCc2cccnc2)o1	n	n	n	78	n	n
CN1/C(=C/C2CC(=O)NC2=O)C(C)(C)c2ccccc21 (stereo not given)	n	n	n	n	n	45
CCCOc1ccc(/C(O)=C2/C(=O)C(=O)N(CCN(CC)CC)C2c2ccncc2)cc1 (stereo not given)	x	n	n	n	n	x
CCOC(=O)N1CCN(Cc2nc3c(c(=O)n(C)c(=O)n3C)n2Cc2cccc(C)c2)CC1	n	n	n	86	67	n
CCC(C)NC(=O)COc1ccc(Br)c(C)c1 (stereo not given)	n	n	n	n	n	n
CC(=O)c1cccc(NC2c3ncccc3C(=O)N2Cc2ccco2)c1 (stereo not given)	n	n	n	83	n	n
CCC(=O)N1CCCc2cc(S(=O)(=O)N3CCN(c4ncccn4)CC3)ccc21	n	n	n	98	96	n
Cc1ccccc1C(O)c1ccccn1 (stereo not given)	n	n	n	n	n	n
COc1ccc(-c2[nH]ncc2-c2ccc(Cl)cc2)c(O)c1	49	n	n	75	n	n
Cc1cccc(-n2c(CNC(=O)c3ccccc3)nnc2SCC(=O)Nc2nccs2)c1	n	n	n	n	n	n
O=S1(=O)N=C(Nc2ccc(N3CCOCC3)cc2)c2ccccc21	n	x	x	x	x	n
Nc1cc(C(=O)OCC(=O)NCc2ccco2)ccc1Cl	n	n	n	60	n	n
C=CCSc1nnc(NC(=O)CSc2nc(CCC)cc(=O)[nH]2)s1	n	n	n	51	n	n
COc1cccc(CNc2cccc3cccnc23)c1O	n	n	2.2	81	n	n
COc1ccc(Nc2nc(N)nc(CSc3n[nH]c(-c4ccccc4)n3)n2)cc1	30	n	n	n	n	n
O=C(Cc1cccc2ccccc12)N/N=C/c1ccc(Sc2nc3ccccc3s2)o1	35	n	n	n	76	n
CCOc1ccccc1NC(=O)CN(c1cc(C)cc(C)c1)S(=O)(=O)c1c(C)noc1C	n	n	n	n	n	n
CCOC(=O)CNC(=O)c1c(C)nn(-c2ccccc2)c1Cl	n	n	n	n	n	n
COc1cccc(/C=C2\N=C(SC)SC2=O)c1OC	n	n	n	n	n	n
CCCOCCOC(=O)C1=C(C)NC(=O)NC1c1cc(Cl)c(O)c(OC)c1 (stereo not given)	n	n	n	n	n	n
O=C(CCCNS(=O)(=O)c1cccc2nsnc12)NCc1ccc(F)cc1	n	n	n	n	n	n
Cc1ccccc1N(CC(=O)NCCSC1CCCCC1)S(=O)(=O)c1ccccc1	49	n	n	n	58	n
O=C(NC(Cc1ccccc1)C(=O)O)c1ccccc1 (stereo not given)	n	n	n	n	n	n
